The values that follow come from ChEMBL document CHEMBL2218924, “A broad activity screen in support of a chemogenomic map for kinase signalling research and drug discovery” (Biochem J, 2013).

For test [1], the target named is T1, Muscle, skeletal receptor tyrosine-protein kinase (Homo sapiens) (UniProt O15146).
T1 sequence (whole entry): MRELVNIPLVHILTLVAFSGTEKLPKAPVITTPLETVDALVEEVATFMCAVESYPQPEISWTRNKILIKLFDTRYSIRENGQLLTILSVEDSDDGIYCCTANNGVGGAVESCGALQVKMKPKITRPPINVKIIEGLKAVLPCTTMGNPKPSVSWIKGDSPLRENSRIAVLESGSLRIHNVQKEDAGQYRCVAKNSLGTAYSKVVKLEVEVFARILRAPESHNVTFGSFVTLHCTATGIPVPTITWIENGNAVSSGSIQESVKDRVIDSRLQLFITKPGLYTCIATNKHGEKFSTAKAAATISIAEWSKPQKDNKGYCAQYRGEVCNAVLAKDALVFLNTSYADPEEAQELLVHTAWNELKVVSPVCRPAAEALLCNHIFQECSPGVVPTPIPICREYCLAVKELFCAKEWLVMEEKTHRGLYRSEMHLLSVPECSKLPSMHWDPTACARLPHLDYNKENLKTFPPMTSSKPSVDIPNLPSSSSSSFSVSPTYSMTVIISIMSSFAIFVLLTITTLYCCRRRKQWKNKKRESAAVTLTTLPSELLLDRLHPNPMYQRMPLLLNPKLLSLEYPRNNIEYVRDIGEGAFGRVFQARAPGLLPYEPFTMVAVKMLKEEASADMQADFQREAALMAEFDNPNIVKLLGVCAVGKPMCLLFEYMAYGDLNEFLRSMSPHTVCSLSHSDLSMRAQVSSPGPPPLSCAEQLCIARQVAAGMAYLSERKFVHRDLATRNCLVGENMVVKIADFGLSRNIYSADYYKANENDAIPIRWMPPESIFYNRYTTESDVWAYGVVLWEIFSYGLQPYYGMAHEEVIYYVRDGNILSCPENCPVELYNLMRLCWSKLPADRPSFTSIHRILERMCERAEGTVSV
To be noted: at 1 µM.

Test [2] has as its target T1, Muscle, skeletal receptor tyrosine-protein kinase (Homo sapiens). Conditions: at 10 µM.
For test [3], the target named is T2, Serine/threonine-protein kinase Nek11 (Homo sapiens) (UniProt Q8NG66).
T2 sequence (whole entry): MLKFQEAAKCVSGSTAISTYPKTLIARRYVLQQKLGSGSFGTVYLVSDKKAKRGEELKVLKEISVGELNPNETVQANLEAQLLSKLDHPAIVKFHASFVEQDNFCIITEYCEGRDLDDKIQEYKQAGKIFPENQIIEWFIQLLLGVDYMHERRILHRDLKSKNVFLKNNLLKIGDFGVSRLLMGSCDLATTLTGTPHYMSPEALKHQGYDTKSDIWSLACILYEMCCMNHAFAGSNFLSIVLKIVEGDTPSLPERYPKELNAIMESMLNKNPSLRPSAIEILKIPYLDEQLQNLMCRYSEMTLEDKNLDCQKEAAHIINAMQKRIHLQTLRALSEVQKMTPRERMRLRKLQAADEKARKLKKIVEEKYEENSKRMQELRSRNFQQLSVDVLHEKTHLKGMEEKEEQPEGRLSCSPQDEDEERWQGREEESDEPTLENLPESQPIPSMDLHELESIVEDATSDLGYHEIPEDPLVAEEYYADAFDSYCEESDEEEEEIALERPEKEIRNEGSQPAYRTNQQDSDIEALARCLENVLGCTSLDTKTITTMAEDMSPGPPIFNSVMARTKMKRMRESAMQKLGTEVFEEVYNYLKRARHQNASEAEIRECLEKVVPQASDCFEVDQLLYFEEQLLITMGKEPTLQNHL
Conditions: at 1 µM.

Test [4] deals with T2, Serine/threonine-protein kinase Nek11 (Homo sapiens). Conditions: at 10 µM.
Test [5] addresses T3, Serine/threonine-protein kinase Nek2 (Homo sapiens) (UniProt P51955).
T3 sequence (whole entry): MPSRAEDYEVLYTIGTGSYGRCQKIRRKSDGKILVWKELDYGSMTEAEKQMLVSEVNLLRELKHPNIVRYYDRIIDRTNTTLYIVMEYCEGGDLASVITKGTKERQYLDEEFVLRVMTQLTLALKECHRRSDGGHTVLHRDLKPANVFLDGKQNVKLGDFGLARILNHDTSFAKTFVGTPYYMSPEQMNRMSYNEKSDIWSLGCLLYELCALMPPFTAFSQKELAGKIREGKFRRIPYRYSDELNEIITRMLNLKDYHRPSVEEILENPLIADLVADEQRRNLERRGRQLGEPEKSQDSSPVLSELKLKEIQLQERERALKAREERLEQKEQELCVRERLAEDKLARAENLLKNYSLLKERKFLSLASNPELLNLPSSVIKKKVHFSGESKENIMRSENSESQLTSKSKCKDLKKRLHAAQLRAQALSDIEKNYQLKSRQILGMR
Conditions: at 1 µM.

Test [6] has as its target T3, Serine/threonine-protein kinase Nek2 (Homo sapiens). To be noted: at 10 µM.
Test [7] concerns the target T4, Serine/threonine-protein kinase Nek3 (Homo sapiens) (UniProt P51956).
T4 sequence (whole entry): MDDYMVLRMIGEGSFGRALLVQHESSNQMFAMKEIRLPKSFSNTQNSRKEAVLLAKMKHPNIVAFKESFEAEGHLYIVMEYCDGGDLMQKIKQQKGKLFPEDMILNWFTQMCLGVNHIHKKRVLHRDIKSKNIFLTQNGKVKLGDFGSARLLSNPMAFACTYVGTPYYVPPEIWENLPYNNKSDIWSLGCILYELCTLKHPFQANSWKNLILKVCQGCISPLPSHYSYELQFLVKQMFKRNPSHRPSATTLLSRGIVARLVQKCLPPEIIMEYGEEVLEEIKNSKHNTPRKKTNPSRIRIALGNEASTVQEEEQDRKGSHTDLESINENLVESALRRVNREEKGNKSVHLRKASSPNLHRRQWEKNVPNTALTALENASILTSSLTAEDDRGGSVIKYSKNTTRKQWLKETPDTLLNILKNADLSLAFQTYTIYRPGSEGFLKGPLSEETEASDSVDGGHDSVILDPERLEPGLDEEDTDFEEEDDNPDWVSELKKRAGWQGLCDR
To be noted: at 1 µM.

Test [8] has as its target T4, Serine/threonine-protein kinase Nek3 (Homo sapiens). To be noted: at 10 µM.
The target in test [9] is Serine/threonine-protein kinase tousled-like 2 (Homo sapiens) (UniProt Q86UE8). To be noted: at 1 µM.
Test [10] has the same target. To be noted: at 10 µM.
For test [11], the target named is T5, Testis-specific serine/threonine-protein kinase 1 (Homo sapiens) (UniProt Q9BXA7).
T5 sequence (whole entry): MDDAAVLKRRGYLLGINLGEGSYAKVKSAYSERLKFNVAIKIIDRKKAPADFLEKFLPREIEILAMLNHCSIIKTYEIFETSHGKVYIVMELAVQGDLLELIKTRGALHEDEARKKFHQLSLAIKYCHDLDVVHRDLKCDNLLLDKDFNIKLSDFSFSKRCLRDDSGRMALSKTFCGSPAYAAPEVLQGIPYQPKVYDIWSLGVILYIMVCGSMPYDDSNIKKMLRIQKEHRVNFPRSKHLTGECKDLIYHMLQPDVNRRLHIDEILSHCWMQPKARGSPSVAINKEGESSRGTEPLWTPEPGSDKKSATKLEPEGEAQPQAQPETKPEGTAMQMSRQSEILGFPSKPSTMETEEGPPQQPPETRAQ
Conditions: at 1 µM.

Test [12] addresses T5, Testis-specific serine/threonine-protein kinase 1 (Homo sapiens). To be noted: at 10 µM.
The target of test [13] is T6, Testis-specific serine/threonine-protein kinase 2 (Homo sapiens) (UniProt Q96PF2).
T6 sequence (whole entry): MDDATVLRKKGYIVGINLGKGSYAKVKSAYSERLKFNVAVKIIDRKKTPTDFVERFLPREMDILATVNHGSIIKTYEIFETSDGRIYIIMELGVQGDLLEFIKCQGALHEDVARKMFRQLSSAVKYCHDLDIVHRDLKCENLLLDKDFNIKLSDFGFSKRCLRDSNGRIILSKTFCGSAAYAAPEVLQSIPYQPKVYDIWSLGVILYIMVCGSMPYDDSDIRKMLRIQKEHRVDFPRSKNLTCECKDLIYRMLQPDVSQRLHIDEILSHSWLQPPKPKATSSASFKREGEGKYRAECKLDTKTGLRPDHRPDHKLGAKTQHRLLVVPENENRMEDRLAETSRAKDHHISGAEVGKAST
To be noted: at 10 µM.

Test [14] deals with T7, Tyrosine-protein kinase Tec (Homo sapiens) (UniProt P42680).
T7 sequence (whole entry): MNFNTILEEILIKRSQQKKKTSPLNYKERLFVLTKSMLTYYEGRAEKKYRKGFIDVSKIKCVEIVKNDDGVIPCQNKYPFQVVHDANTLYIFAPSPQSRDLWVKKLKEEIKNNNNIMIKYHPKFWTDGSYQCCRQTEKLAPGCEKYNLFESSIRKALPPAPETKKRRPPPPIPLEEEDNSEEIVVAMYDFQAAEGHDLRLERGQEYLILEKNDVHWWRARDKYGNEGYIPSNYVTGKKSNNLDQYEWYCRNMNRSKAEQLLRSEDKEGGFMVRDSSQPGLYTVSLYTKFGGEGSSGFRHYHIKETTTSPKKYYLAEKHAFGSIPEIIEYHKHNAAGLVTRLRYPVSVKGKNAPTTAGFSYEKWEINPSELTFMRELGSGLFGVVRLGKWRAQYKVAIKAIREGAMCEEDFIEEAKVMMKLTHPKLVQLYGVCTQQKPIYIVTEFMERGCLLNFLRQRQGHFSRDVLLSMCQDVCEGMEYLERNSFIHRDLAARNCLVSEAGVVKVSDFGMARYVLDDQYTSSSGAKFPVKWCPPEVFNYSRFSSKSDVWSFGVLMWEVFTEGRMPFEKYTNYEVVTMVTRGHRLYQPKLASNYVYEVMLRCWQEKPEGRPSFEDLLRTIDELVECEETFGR
To be noted: at 1 µM.

Test [15] has as its target T7, Tyrosine-protein kinase Tec (Homo sapiens). Conditions: at 10 µM.
In test [16] the target is Angiopoietin-1 receptor (Homo sapiens) (UniProt Q02763). To be noted: at 1 µM.
The target is the same in test [17]. To be noted: at 10 µM.
In test [18] the target is High affinity nerve growth factor receptor (Homo sapiens) (UniProt P04629). Conditions: at 1 µM.
For test [19] the target is unchanged. To be noted: at 10 µM.
In test [20] the target is BDNF/NT-3 growth factors receptor (Homo sapiens) (UniProt Q16620). Conditions: at 1 µM.
Chain of BDNF/NT-3 growth factors receptor (Homo sapiens) (Q16620 32-822 limits assumed): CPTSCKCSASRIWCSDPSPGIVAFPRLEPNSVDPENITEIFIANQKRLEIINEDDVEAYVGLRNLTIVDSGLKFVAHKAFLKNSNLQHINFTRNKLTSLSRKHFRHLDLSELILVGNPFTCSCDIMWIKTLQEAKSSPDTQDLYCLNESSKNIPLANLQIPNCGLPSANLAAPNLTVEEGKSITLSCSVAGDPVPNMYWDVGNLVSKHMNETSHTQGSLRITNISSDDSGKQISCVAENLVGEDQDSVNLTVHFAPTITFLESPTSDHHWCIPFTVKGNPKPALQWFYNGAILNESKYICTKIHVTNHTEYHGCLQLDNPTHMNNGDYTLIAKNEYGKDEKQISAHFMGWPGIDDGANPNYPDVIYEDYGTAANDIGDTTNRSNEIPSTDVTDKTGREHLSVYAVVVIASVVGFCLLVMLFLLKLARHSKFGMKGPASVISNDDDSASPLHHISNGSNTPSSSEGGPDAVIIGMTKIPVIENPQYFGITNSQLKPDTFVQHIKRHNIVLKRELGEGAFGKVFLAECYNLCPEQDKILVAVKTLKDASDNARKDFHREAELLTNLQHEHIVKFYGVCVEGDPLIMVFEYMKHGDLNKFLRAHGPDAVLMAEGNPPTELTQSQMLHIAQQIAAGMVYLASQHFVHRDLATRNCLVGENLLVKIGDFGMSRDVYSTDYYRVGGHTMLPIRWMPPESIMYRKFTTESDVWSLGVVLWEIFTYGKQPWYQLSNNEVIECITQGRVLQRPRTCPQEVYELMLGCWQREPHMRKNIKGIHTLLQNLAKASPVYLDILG

Chain of High affinity nerve growth factor receptor (Homo sapiens) (P04629 33-796 limits assumed): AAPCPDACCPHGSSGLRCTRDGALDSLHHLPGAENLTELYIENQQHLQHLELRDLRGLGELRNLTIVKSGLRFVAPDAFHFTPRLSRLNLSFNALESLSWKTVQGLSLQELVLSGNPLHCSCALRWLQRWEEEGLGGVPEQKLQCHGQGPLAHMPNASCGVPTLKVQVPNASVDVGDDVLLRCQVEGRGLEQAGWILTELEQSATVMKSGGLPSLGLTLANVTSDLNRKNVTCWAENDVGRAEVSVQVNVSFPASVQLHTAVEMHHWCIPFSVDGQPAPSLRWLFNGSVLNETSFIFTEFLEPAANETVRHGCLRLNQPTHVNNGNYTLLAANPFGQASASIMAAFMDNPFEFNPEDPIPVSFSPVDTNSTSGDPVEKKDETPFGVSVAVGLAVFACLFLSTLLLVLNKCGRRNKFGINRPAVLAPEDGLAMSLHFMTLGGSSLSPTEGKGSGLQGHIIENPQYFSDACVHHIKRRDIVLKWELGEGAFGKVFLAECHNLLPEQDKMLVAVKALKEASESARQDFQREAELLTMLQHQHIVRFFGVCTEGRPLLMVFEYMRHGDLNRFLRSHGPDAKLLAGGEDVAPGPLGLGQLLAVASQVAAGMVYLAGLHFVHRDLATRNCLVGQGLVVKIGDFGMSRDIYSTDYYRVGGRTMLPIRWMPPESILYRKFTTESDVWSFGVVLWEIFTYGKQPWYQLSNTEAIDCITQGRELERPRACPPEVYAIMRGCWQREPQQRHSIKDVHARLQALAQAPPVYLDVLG
Chain of Serine/threonine-protein kinase tousled-like 2 (Homo sapiens) (Q86UE8 whole entry, looked up): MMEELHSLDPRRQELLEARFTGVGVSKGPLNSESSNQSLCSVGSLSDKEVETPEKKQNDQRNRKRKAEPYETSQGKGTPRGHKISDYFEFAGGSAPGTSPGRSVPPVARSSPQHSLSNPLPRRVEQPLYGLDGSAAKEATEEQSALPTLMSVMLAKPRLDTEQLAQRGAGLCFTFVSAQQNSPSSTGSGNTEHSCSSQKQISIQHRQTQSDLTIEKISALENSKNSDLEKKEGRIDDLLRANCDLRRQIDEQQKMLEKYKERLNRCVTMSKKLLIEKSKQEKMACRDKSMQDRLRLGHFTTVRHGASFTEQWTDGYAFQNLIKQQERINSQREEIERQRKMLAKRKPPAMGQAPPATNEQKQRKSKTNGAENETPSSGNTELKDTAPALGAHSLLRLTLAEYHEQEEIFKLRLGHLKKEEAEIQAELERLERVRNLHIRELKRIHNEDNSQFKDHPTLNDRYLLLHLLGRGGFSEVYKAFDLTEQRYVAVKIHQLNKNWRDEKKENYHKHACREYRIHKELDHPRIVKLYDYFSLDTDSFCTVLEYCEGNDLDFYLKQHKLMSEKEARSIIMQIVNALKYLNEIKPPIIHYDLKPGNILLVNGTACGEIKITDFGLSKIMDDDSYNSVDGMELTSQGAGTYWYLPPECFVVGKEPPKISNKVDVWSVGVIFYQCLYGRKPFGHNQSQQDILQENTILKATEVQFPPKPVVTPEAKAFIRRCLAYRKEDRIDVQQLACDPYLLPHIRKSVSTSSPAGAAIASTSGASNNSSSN
Chain of Angiopoietin-1 receptor (Homo sapiens) (Q02763 whole entry): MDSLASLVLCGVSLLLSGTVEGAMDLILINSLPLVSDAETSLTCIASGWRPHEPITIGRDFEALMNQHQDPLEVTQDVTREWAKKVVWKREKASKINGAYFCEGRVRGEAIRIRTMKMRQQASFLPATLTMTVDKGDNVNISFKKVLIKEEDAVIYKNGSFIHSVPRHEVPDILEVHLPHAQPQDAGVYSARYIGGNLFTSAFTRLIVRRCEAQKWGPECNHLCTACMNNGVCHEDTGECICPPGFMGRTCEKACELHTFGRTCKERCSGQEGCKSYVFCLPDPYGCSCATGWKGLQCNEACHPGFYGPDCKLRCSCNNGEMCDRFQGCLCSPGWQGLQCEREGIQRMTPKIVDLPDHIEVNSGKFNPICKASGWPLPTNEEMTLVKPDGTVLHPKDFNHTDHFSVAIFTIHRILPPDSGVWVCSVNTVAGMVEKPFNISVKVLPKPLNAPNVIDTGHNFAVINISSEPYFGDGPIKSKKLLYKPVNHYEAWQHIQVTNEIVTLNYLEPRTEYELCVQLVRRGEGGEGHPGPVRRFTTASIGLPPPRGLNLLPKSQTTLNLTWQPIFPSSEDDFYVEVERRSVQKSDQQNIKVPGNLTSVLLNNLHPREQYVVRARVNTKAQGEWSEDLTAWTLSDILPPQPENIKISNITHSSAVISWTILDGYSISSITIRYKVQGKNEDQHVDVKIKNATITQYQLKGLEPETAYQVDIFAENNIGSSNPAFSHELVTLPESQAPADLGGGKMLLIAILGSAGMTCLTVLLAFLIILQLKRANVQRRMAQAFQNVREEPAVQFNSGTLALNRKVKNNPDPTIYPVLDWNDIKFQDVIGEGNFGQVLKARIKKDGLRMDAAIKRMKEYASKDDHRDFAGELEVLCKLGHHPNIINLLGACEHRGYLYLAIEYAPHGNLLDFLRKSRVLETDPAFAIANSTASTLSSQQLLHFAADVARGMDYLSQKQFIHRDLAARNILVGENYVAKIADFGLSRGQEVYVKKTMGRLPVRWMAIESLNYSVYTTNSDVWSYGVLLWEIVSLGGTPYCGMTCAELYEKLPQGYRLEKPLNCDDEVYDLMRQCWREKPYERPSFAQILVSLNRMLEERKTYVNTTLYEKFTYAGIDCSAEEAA

On to `Cc1nc2cc3nc(-c4cccs4)cnc3cc2n1C`, for which the residual activity (commonly the signal under treatment as a percentage of the control signal) in test [1] worked out at 102%; in test [2], 55%; in [3], 93%; in test [4], 102%; in test [5] it was 87%; in test [6], 103%. Further, the residual activity came out at 114% in [7]; 104% in [8]; 107% in test [9]; 83% in [10]; 102% in test [11]; 85% in test [12]. Besides, the residual activity amounted to 93% in [13]; 83% in test [14]; 101% in test [15]; 81% in [16]; 61% in [17]; 72% in test [18]. The residual activity in [19] was 27%; in [20] it was 69%.
`Nc1ccc2ncnc(NCCc3ccc(Oc4ccccc4)cc3)c2c1`: the residual activity in test [1] was determined as 92%; in test [2], 49%; in test [3], 68%; in [4], 55%; in test [5], 114%; in test [6], 101%. The residual activity in test [7] was determined as 81%; in [8] it was 109%; in [9], 111%; in test [10], 100%; in test [11] it was 89%; in test [12], 58%. Further, the residual activity in [13] worked out at 98%; in test [14], 84%; in test [15], 30%; in test [16], 114%; in test [17], 66%; in [18], 89%. Further, the results for the residual activity in [19] and in test [20] were 56% and 82%, respectively.
For the molecule `O=C1NC(=O)c2c1c1c3ccccc3[nH]c1c1[nH]c3cc(Br)ccc3c21`, the residual activity in test [1] is 104%; in test [2], 90%; in test [3], 62%; in [4], 73%; in test [5], 91%; in [6], 88%. Also, the residual activity stood at 85% in test [7]; 92% in test [8]; 85% in [9]; 86% in test [10]; 110% in test [11]; 91% in test [12]. For the same molecule, the residual activity in [13] worked out at 86%; in test [14], 98%; in test [15] it was 82%; in [16], 94%; in test [17], 81%; in test [18], 37%. In addition, the residual activity in test [19] amounted to 27%; in test [20] it was 74%.
